# Values joined by “and” are separate entries in the source; they are usually repeats but may differ in a detail not shown here. Equal entries are not always repeated. Results filed as inconclusive are left out. Some structures have more than one record in an assay (separate samples or runs), and their calls can disagree. A number with no mark means an inactive call. Active and inactive are the calls of the source. Calls come from the whole dose curve; as a rule, active = well fitted curve in the direction sought with a large enough effect in the repeat runs; inconclusive = weak or mixed curves; inactive = no such curve, though single readings can be large; an effect the other way counts as inactive or inconclusive.
# Assay: qHTS RealTime-Glo MT Cell Viability Assay in HepG2 cells - 8 hour (AID 1224873); note: nearly all actives have a fitted effect of over 55% in size
# Details: RealTime-Glo luminescence; series mostly up to 76.8 µM; viability change, negative = cytotoxic: at the top concentration
# Method in brief: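 Real-time viability: cells seeded at 600 per well together with NanoLuc and cell-permeant prosubstrate, compounds added after 5 h incubation. Luminescence tracked at 0, 8, 16, 24, 32 and 40 h of exposure.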
# % is set by controls: 0 for no effect and ±100 for the full control effect.
SMILES,Potency,"viability change, negative = cytotoxic"
CCOc1ccccc1C(N)=O,inactive,–
Nc1nc(=S)c2[nH]cnc2[nH]1,inactive,–
O=c1n(CC2CO2)c(=O)n(CC2CO2)c(=O)n1CC1CO1 (centres undefined),inactive,–
O=C1Nc2ccccc2C1(c1ccc(O)cc1)c1ccc(O)cc1,inactive,–
CCCCCCC(O)CCCCCCCCCCC(=O)O (centres undefined),inactive,–
CCN(CC)c1ccc2c(C)cc(=O)oc2c1,inactive,–
NCCO,inactive,–
CC(=O)OCCOCCOCCOC(C)=O,inactive,–
O=C(O)c1cccc(C(=O)O)c1,inactive,–
C=C(C)C1CC=C(C)C(OC(C)=O)C1 (centres undefined),inactive,–
O=C(Oc1ccccc1)c1ccccc1O,inactive,–
CCC(=O)/C=C/C1C(C)=CCCC1(C)C (centres undefined),inactive,–
CC(C)(C)NC(=O)[C@@H]1CN(Cc2cccnc2)CCN1C[C@@H](O)C[C@@H](Cc1ccccc1)C(=O)N[C@H]1c2ccccc2C[C@H]1O,inactive,–
COC(=O)/C=C/c1ccccc1,inactive,–
CC(C)(C)NCC(O)c1cc(O)cc(O)c1 (centres undefined),–,-1.32% [at 35.3 µM]
Cc1ccnc2c1NC(=O)c1cccnc1N2C1CC1,inactive,–
NC(=Nc1ccccc1)Nc1ccccc1,inactive,–
COC(=O)c1cccc(C(=O)OC)c1,inactive,–
CC(=O)Nc1ccc(C(=O)CCl)cc1,–,1.25%
OCCN1CCNCC1,inactive,–
[Cl][In]([Cl])[Cl],inactive,–
O=C(Cl)c1cccc(C(=O)Cl)c1,inactive,–
CC(=O)C1=C(C)[C@@H]2C[C@@]3(C1)[C@H](C)CC[C@H]3C2(C)C,inactive,–
CCCCOCCOC(=O)c1ccccc1C(=O)OCCOCCCC,inactive,–
O=C(O)CP(=O)(O)O,–,4.64% [at 35.3 µM]
c1ccc2cc3c(ccc4ccccc43)cc2c1,inactive,–
CCCN[C@H]1CCc2nc(N)sc2C1,inactive,–

# Assay: qHTS RealTime-Glo MT Cell Viability Assay in HEK293 cells - 40 hour (AID 1224874); note: nearly all actives have a fitted effect of over 50% in size; note: potency is the fitted concentration of half-maximal effect
# Details: RealTime-Glo luminescence; max response: stronger effect = lower value
# Method in brief: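 Tox21 screen in HEK293 using RealTime-Glo MT chemistry, with cells and reagent co-dispensed. Luminescence proportional to viable cell number was captured at intervals during 40 h compound exposure at 37 C.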
SMILES,max response,Potency
CCOc1ccccc1C(N)=O,-15.3% and 4.4%,–
C/C=C/c1ccc(OCC)c(O)c1,-14.3% and 2.47%,–
Nc1nc(=S)c2[nH]cnc2[nH]1,–,21.3 µM (active) and 19.5 µM (active) and 26.8 µM (active)
O=c1n(CC2CO2)c(=O)n(CC2CO2)c(=O)n1CC1CO1 (centres undefined),–,1.37 µM (active)
CCC[C@H](N[C@@H](C)C(=O)N1[C@H](C(=O)O)C[C@@H]2CCCC[C@@H]21)C(=O)OCC,4.1% and 12.6%,–
O=C1Nc2ccccc2C1(c1ccc(O)cc1)c1ccc(O)cc1,-14.8%,49 µM (active)
CC[C@]1(O)C[C@@H]2CN(CCc3c([nH]c4ccccc34)[C@@](C(=O)OC)(c3cc4c(cc3OC)N(C)[C@H]3[C@@](O)(C(=O)OC)[C@H](OC(C)=O)[C@]5(CC)C=CCN6CC[C@]43[C@@H]65)C2)C1,–,15.1 nM (active) and 5.4 nM (active)
CCCCCCC(O)CCCCCCCCCCC(=O)O (centres undefined),-19.9% and -13.9%,–
CCN(CC)c1ccc2c(C)cc(=O)oc2c1,–,39.2 µM (active)
NCCO,-3.29% and 1.65%,–
CC(=O)OCCOCCOCCOC(C)=O,7.9% and 19.2%,–
O=C(O)c1cccc(C(=O)O)c1,5.05% and -3.16%,–
C=C(C)C1CC=C(C)C(OC(C)=O)C1 (centres undefined),-4.93% and 11%,–
O=C(Oc1ccccc1)c1ccccc1O,-18.8% and -3% and 3.05%,–
CCC(=O)/C=C/C1C(C)=CCCC1(C)C (centres undefined),-21.5% and 0.0714%,–
CC(C)(C)NC(=O)[C@@H]1CN(Cc2cccnc2)CCN1C[C@@H](O)C[C@@H](Cc1ccccc1)C(=O)N[C@H]1c2ccccc2C[C@H]1O,0.0575% and 0.362%,–
COC(=O)/C=C/c1ccccc1,-2.16%,–
CC(C)(C)NCC(O)c1cc(O)cc(O)c1 (centres undefined),4.94%,–

SMILES,max response,Potency
Cc1ccnc2c1NC(=O)c1cccnc1N2C1CC1,-13.4% and -3.25%,–
CC(=O)OCC1=C(C(=O)O)N2C(=O)[C@@H](NC(=O)Cc3cccs3)[C@H]2SC1,6.98%,–
COC(=O)c1cccc(C(=O)OC)c1,2.68% and 4.11%,–
Cc1cccc(O)c1C,-0.0816% and -5.42%,–
CC(=O)Nc1ccc(C(=O)CCl)cc1,19.7%,21.9 µM (active)
OCCN1CCNCC1,–,7.9 µM (active)
O,0.569% and 9.85%,–
C=C(C)C(=O)O,-0.401% and 9.57%,–
O=C(Cl)c1cccc(C(=O)Cl)c1,7.93% and 0.091%,–
CC(=O)C1=C(C)[C@@H]2C[C@@]3(C1)[C@H](C)CC[C@H]3C2(C)C,-1.5% and -2.44%,–
C#CC(C)(CC)OC(=O)c1ccccc1C(=O)O (centres undefined),0.788%,–
CCCCOCCOC(=O)c1ccccc1C(=O)OCCOCCCC,-18.4%,–
O=C(O)CP(=O)(O)O,-6.08%,–
c1ccc2cc3c(ccc4ccccc43)cc2c1,0.679%,–
O=C(O)c1cn(-c2ccc(F)cc2)c2cc(N3CCNCC3)c(F)cc2c1=O,4.85% and 19.5%,–
CC(=O)O[C@]1(C(C)=O)CC[C@H]2[C@@H]3C[C@H](C)C4=CC(=O)CC[C@]4(C)[C@H]3CC[C@@]21C,–,19.5 µM (active) and 9.52 µM (active)
CCCN[C@H]1CCc2nc(N)sc2C1,-11%,–

# Source: PubChem BioAssay (Tox21)
